Compounds with a hit are over-represented: about 2.1% of the library has one in this group of screens.
SIRT5 inh: blocks human SIRT5 desuccinylation of peptide. Purified SirT5, succinyl-peptide AMC, trypsin-coupled fluorescence. Q9NXA8. AID 652115. actives 1.1% (n = 330,000). inhibition, % at 15 µM; in the data active means inhibition above about 15%; inconclusive means no clear call, values can overlap the other calls
Target sequence (Q9NXA8 whole entry, looked up): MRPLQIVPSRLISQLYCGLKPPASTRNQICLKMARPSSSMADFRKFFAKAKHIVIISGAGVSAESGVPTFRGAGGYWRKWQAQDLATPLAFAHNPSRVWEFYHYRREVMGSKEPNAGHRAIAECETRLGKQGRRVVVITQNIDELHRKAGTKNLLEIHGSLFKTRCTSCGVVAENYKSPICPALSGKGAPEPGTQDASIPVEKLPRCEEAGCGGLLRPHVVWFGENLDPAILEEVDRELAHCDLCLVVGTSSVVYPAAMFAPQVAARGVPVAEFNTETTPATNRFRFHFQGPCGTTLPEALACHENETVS
PfHsp90 yeast 2: reduces growth (ATP signal) of yeast expressing P. falciparum Hsp90. S. cerevisiae expressing PfHsp90, BacTiter-Glo ATP, 48 h; yeast lacking PDR1 and PDR3 efflux regulators. actives 0.32% (n = 310,000). AID 504621. inhibition, % at 9.4 µM;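 active means every replicate shows inhibition above about 80%, whatever the replicate mean, limit read from the data; inconclusive means mean inhibition reaches the set limit but some replicate falls short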;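 further: 0% = DMSO neutral controls and 100% = 20 µM radicicol positive controls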
NSD2 HMT inh: NSD2 (human) methyltransferase inhibition; NSD2 peptide methylation, AlphaScreen, 120 min; inhibition, % at 12.5 µM; O96028; actives 0.54% (n = 310,000); in the data active means inhibition above about 50%
Casp6 inh: inhibitors of human caspase-6 | P55212 | purified caspase-6, Z-VEID-R110 cleavage fluorescence | inhibition, % at 12.5 µM | actives 0.53% (n = 350,000) | AID 686996;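 active means mean inhibition across replicates at least about 35%, with every replicate also reaching that limit, limit read from the data; inconclusive means only one of the two criteria met; inactive means neither criterion met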;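 further: 0% = median of neutral control wells and 100% = no fluorescence left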
Target sequence (P55212 24-179 limits assumed): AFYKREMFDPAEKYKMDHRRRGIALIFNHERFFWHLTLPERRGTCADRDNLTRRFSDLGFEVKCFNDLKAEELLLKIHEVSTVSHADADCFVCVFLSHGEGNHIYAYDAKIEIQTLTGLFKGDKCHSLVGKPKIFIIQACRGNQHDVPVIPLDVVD
Target sequence (P55212 194-293 limits assumed): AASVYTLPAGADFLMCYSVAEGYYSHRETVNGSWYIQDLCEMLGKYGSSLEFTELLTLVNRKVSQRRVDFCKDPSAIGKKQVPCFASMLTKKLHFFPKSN
ARNT-TACC3 inh: ARNT/TACC3 interaction disruption | inhibition, % at 9.99 µM | Q9Y6A5 | actives 0.66% (n = 390,000) | AlphaScreen His-ARNT PAS-B/GST-TACC3 binding, luminescence; TACC3 fragment carries E629A point mutation;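 active means mean inhibition of replicates at least 50% and at least half of replicates each reaching 50%; inconclusive means half or more replicates reach 50% but mean below 50%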;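 further: 0% = complete ARNT plus TACC3 wells and 100% = ARNT alone without TACC3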
Numbers without * were called inactive; ! = not active in a repeat.

How did CCC(=O)N1CC[C@@H]2[C@@H](CO)Nc3ccc(C#Cc4ccccc4F)cc3[C@@H]21 do in these assays?
SIRT5 inh: 2; Casp6 inh: 1

What do the screens show for `CCOc1ccc(S(=O)(=O)Nc2cc(SCC(=O)O)c(O)c3ccccc23)cc1`?
SIRT5 inh: 1; PfHsp90 yeast 2: 7; Casp6 inh: 88*

Results for C[C@@H]1CN([C@H](C)CO)C(=O)c2cc(NC(=O)Nc3ccccc3)ccc2O[C@@H](C)CCCCO[C@H]1CN(C)C ?
SIRT5 inh: 0; Casp6 inh: -1; ARNT-TACC3 inh: 4

Results for CCc1nc2ccc(C(=O)N3CC(C)CC(C)C3)cc2nc1CC (stereo unspecified) ?
NSD2 HMT inh: -2

Results for Cc1noc(C)c1NC(=O)N(C)C[C@@H]1OCCCC[C@H](C)Oc2ccc(NC(=O)NC(C)C)cc2C(=O)N([C@@H](C)CO)C[C@@H]1C ?
SIRT5 inh: 0; Casp6 inh: 6; ARNT-TACC3 inh: 5

How did O=C(Nc1nnc(C2=COCCO2)o1)c1ccc(S(=O)(=O)N2CCCC2)cc1 do in these assays?
SIRT5 inh: 1; PfHsp90 yeast 2: -4; NSD2 HMT inh: -1; Casp6 inh: 4; ARNT-TACC3 inh: 45

How did O=C(NCC[C@@H]1CC[C@H](NS(=O)(=O)c2cccc(F)c2)[C@@H](CO)O1)C1CCCC1 do in these assays?
SIRT5 inh: 0; Casp6 inh: -2; ARNT-TACC3 inh: -2

How did O=C(O)/C(=C\c1ccc(Cl)cc1)c1ccc(S(=O)(=O)N2CCCC2)s1 do in these assays?
SIRT5 inh: 2; NSD2 HMT inh: 3; Casp6 inh: 9; ARNT-TACC3 inh: 12

What do the screens show for `O=C(CN1CC(c2ccccc2)CC1=O)N/N=C/c1cc(Br)ccc1O` (stereo unspecified)?
SIRT5 inh: 20*; PfHsp90 yeast 2: -17; NSD2 HMT inh: 0; Casp6 inh: 20; ARNT-TACC3 inh: 48*

How did COc1cccc(-c2ccc([C@H]3[C@@H](CO)N4C(=O)CN(C(=O)NC(C)C)C[C@@H]34)cc2)c1 do in these assays?
SIRT5 inh: -1; Casp6 inh: -2

How did CC(CN1CCCC1)OC(=O)c1ccccc1Cl (stereo unspecified) do in these assays?
SIRT5 inh: 18*; PfHsp90 yeast 2: 8; NSD2 HMT inh: 1; Casp6 inh: -6; ARNT-TACC3 inh: 0

Results for COc1cccc(-c2cn(CC[C@H]3CC[C@H](NC(=O)CC4CC4)[C@H](CO)O3)nn2)c1 ?
SIRT5 inh: 1; Casp6 inh: -3; ARNT-TACC3 inh: -29

How did O=C(Nc1ccc(F)cc1)N[C@H]1CC[C@H](CCNS(=O)(=O)c2ccccc2F)O[C@H]1CO do in these assays?
SIRT5 inh: -3; Casp6 inh: 1; ARNT-TACC3 inh: -7

What do the screens show for `CC(Oc1ccc2c(-c3ccccc3)cc(=O)oc2c1)C(=O)NC(Cc1c[nH]c2ccc(O)cc12)C(=O)O` (stereo unspecified)?
SIRT5 inh: 2; PfHsp90 yeast 2: 4; Casp6 inh: 14; ARNT-TACC3 inh: 2

What do the screens show for `CC1CCCCC1NC(=O)COC(=O)c1c2c(nc3ccccc13)/C(=C\c1ccco1)CC2` (stereo unspecified)?
SIRT5 inh: 0; PfHsp90 yeast 2: -1; Casp6 inh: 3; ARNT-TACC3 inh: -1

What do the screens show for `CO[C@@H]1CN(C)C(=O)c2cc(NC(=O)C3CC3)ccc2OC[C@H](C)N(C(=O)c2ccccc2F)C[C@@H]1C`?
SIRT5 inh: 7; Casp6 inh: 2; ARNT-TACC3 inh: -2

Results for C[C@@H]1CN([C@H](C)CO)C(=O)c2cccc(NC(=O)C3CCCCC3)c2O[C@@H]1CN(C)CC1CC1 ?
SIRT5 inh: 21*; Casp6 inh: 1; ARNT-TACC3 inh: -4

What do the screens show for `O=S(=O)(NC1CCCCCC1)c1ccc(Br)s1`?
PfHsp90 yeast 2: 88*; NSD2 HMT inh: -9

Results for CN1C(=O)c2cc(NC(=O)C3CCOCC3)ccc2OC[C@H]2O[C@@H](CC(=O)NC3CCCC3)CC[C@H]21 ?
SIRT5 inh: -1; Casp6 inh: -1; ARNT-TACC3 inh: -2

How did CCC(=O)c1ccc(OCC(=O)OCC(=O)c2cc(C)n(C)c2C)cc1 do in these assays?
SIRT5 inh: -3; NSD2 HMT inh: 0; Casp6 inh: 36*; ARNT-TACC3 inh: -1

Results for COC1=C(Nc2ccccc2OC)C(=O)c2ccccc2C1=O ?
SIRT5 inh: -1; PfHsp90 yeast 2: -10; NSD2 HMT inh: 74*; Casp6 inh: 1; ARNT-TACC3 inh: 37

How did CN(C)C(=O)c1ccc(-c2ccc(C3[C@@H]4CN(C(=O)Cc5ccccc5)C[C@H]3N4)cc2)cc1 (stereo partly specified) do in these assays?
SIRT5 inh: 17*!; Casp6 inh: 0

Results for CCCCCCN1C[C@H](O)[C@@H](n2cc(COC(=O)c3ccccc3)nn2)C[C@@H]1c1ccc(Cl)cc1 ?
SIRT5 inh: 15*; Casp6 inh: -4

Results for Oc1ccc(N=Nc2ccccc2-c2nn[nH]n2)c(O)c1 ?
SIRT5 inh: 17*; PfHsp90 yeast 2: 12; NSD2 HMT inh: 18; Casp6 inh: 14; ARNT-TACC3 inh: 67*

What do the screens show for `CCC(=O)Nc1ccc2c(c1)C(=O)N(C)[C@@H]1CC[C@@H](CC(=O)O)O[C@@H]1CO2`?
SIRT5 inh: -1; Casp6 inh: 3; ARNT-TACC3 inh: 6

What do the screens show for `O=C(C[C@H]1CC[C@H](NC(=O)c2ccncc2)[C@@H](CO)O1)NCC1CCCCC1`?
SIRT5 inh: 1; Casp6 inh: 2; ARNT-TACC3 inh: 15

How did C[C@H](CO)N1C[C@H](C)[C@H](CN(C)C(=O)NC2CCCCC2)OCCCC[C@H](C)Oc2ccc(NC(=O)Nc3ccc(F)cc3)cc2C1=O do in these assays?
SIRT5 inh: 6; Casp6 inh: 0; ARNT-TACC3 inh: 10

What do the screens show for `O=S(=O)(c1ccccc1)N1CC2(C1)[C@H](c1ccccc1)[C@H](CO)N2CCC(F)(F)F`?
SIRT5 inh: 17*; Casp6 inh: -1

Results for COc1cc(C(=O)NNC(=O)C2CCC2)cc(OC)c1OC ?
SIRT5 inh: 25*; PfHsp90 yeast 2: -14; NSD2 HMT inh: 26; Casp6 inh: 3; ARNT-TACC3 inh: -4

How did CNC[C@H]1OCCCC[C@@H](C)Oc2ccc(NS(=O)(=O)c3cn(C)cn3)cc2C(=O)N([C@H](C)CO)C[C@H]1C do in these assays?
ARNT-TACC3 inh: -4

How did CSc1nccc(-c2nn(-c3ccc(C)cc3)ccc2=O)n1 do in these assays?
PfHsp90 yeast 2: 9; NSD2 HMT inh: 1; ARNT-TACC3 inh: 58*

How did CCCN(C)C[C@H]1Oc2ncc(C#Cc3ccccc3OC)cc2C(=O)N([C@H](C)CO)C[C@H]1C do in these assays?
SIRT5 inh: -2; Casp6 inh: -2; ARNT-TACC3 inh: 12

What do the screens show for `O=C1C=C(Nc2cccc3cccnc23)c2ccccc2C1=O`?
SIRT5 inh: 3; PfHsp90 yeast 2: -7; NSD2 HMT inh: 104*; Casp6 inh: 29; ARNT-TACC3 inh: -4

Results for CC(Nc1nc(-c2ccccc2)nc2ccccc12)c1ccccc1 (stereo unspecified) ?
PfHsp90 yeast 2: 13; Casp6 inh: -1; ARNT-TACC3 inh: 22

High-throughput results as filed in PubChem BioAssay.
